Measurements from the supplement of paper PMC6555819.

test system: PXR:RXRa (NR concentration 270 nM, RXRa partner concentration 90 nM); test: PBM binding z-score (relative to random genomic background probes); higher = stronger binding; sequences stand for … in GC…GCGATTGACAGCGTAGAATGAAGG
Summary of the method: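 Random background probes are the reference for binding z-scores. These scores derive from regression-normalized fluorescence on custom Agilent 4×180K protein-binding microarrays incubated 1 h with ligand-free nuclear receptor dimers. Binding was detected with antibodies against each partner (one per run).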

How did the PBM binding z-score turn out when CCAGACAGGTGAGAAGGGAACTCAGCCTCGATTA was run?
Its PBM binding z-score is -0.225.

ACTCGGAGGACAAAGGTCTGAGCTACGCCAGTGA was tested. Which PBM binding z-score did it give?
The PBM binding z-score was -0.428.

With ACCTCTAGGTAACCAAGTTCAGTGAATGCCGAAC as the sequence, how does the PBM binding z-score read?
Its PBM binding z-score is 1.65.

For AATACAGGGTCATCGTAGGCCGGAGTACGCACAG, which PBM binding z-score is on record?
Its PBM binding z-score is 4.4.

How did the PBM binding z-score turn out when CCACCAAGGTGAACAAGGTCGTTGATTACTATTC was run?
Its PBM binding z-score is 3.17.

Which PBM binding z-score does the source give for CCGAGTAGGTTATGGCGCATTCAGGCAACGGTGA here?
Its PBM binding z-score is -0.289.

With ACTTACGGGTCAACGAGGGTATAGCACGCGTATA as the sequence, how does the PBM binding z-score read?
The PBM binding z-score was 4.29.

Which PBM binding z-score does the source give for CGTCCAAGGTCAGAGAGGTCAGTCAATGCCGAGT here?
Its PBM binding z-score is 6.13.

For CAAACTAGGTCAAGAGGTTAAAGTCCGCTTCCCG, which PBM binding z-score is on record?
The PBM binding z-score was 3.48.

For TCTAGCAGGCCAGAGAGTCACTCAAGAGGTACGG, which PBM binding z-score is on record?
Its PBM binding z-score is -0.468.

How did the PBM binding z-score turn out when TCTTTTAGATCAAAGGTTAAGAAAGCCGAAGCCT was run?
The PBM binding z-score was 2.05.

With CAAACTTGGTCAAGGTCAAAGTCGGTTTGTGCCA as the sequence, how does the PBM binding z-score read?
The PBM binding z-score was 4.45.

With GCGACTGTGGCATCAGCAGGTTACCATAACTTAA as the sequence, how does the PBM binding z-score read?
Its PBM binding z-score is -0.281.

ATCGAAAGGTCGAGGAGAGTATAGAGAAAGGGAA was tested. Which PBM binding z-score did it give?
Its PBM binding z-score is 2.33.

With CATACAGGGTCAGCTAGGCCACAGTAGGGACGGC as the sequence, how does the PBM binding z-score read?
The PBM binding z-score was 2.51.

Which PBM binding z-score does the source give for TCATATAGGAAAATGCTAGGTGAAAGTCCGATCT here?
Its PBM binding z-score is 0.59.

How did the PBM binding z-score turn out when CCTCGGAGGACAGAACGTCAGAGCTGTCCGCTTT was run?
Its PBM binding z-score is -1.12.

CCGACTGGGGCATAAGGTTACCATGAGCCAGCCC was tested. Which PBM binding z-score did it give?
The PBM binding z-score was 0.16.

Which PBM binding z-score does the source give for TCTTGTAGATCAAGCAGGTTTAGAAAGCCTGAGT here?
Its PBM binding z-score is 0.273.

GGAACGAGGGCAAGTTGATGGCAGAGTTTGATGG was tested. Which PBM binding z-score did it give?
The PBM binding z-score was 0.948.

CCTCGGAGGACAACAGGTGGTCAGAGCTGCCAGA was tested. Which PBM binding z-score did it give?
Its PBM binding z-score is -0.667.

For TCGAGTAGGTTCCCAATGGGGCATTCAGCTTTCT, which PBM binding z-score is on record?
Its PBM binding z-score is -0.411.

Which PBM binding z-score does the source give for TCGAATAGGTTAGTCGGGGCATTCAGCCAACATA here?
The PBM binding z-score was 0.59.

TCGAGTAGGTTACCAATGGGGTATTCAGCTTTCT was tested. Which PBM binding z-score did it give?
The PBM binding z-score was 0.05.

With CAAACTAGTTCAAGGTCAAAGTCGGTTTGTGCCA as the sequence, how does the PBM binding z-score read?
The PBM binding z-score was 5.23.

For CGAACTAGGTCATCCAGGACAGCGAATACATTGA, which PBM binding z-score is on record?
Its PBM binding z-score is 1.78.

Which PBM binding z-score does the source give for ATACCAAAGTGATCGTGAGGTCGTTGATACTAAC here?
The PBM binding z-score was 1.86.

With ACCTCTAGGTAAGACTCAGTTCAGTGAAGAACGC as the sequence, how does the PBM binding z-score read?
Its PBM binding z-score is 0.405.

TCATATAGGTAAAATGTGAAAGTCGGTGTGGTAA was tested. Which PBM binding z-score did it give?
The PBM binding z-score was 0.357.

How did the PBM binding z-score turn out when CCGACTGGGGCAGAAAGGTTACCATCCCATCCGG was run?
Its PBM binding z-score is 0.837.

With TGGAGTAGGTTAGGGGCATTCAGAATGGCGTCGA as the sequence, how does the PBM binding z-score read?
Its PBM binding z-score is 1.18.

How did the PBM binding z-score turn out when CCTACTGGGCCAAAGTCATTGATCAGTCAAAGCA was run?
Its PBM binding z-score is -0.584.

With ATTCGGAGGACAAAGGTCAGAGCTACGCCAGTGA as the sequence, how does the PBM binding z-score read?
The PBM binding z-score was 3.99.

How did the PBM binding z-score turn out when ATACCAAGGTGATCGTGAGGTCGTTGAGACTAAC was run?
Its PBM binding z-score is 2.93.

Which PBM binding z-score does the source give for GCTAGCAGGCCAGTTGGGTCACTCAATGACGGGC here?
The PBM binding z-score was -0.0174.

How did the PBM binding z-score turn out when CCTACTGGGCCCAAAAGGTCATTGATGCCGATAA was run?
Its PBM binding z-score is 4.97.

For AGAACGAGGGCACGATGAGTTGATAGCAGAGTAG, which PBM binding z-score is on record?
Its PBM binding z-score is 1.17.

For TCATATAAGTAATACAGGTGAAAGTCGGCATCTA, which PBM binding z-score is on record?
The PBM binding z-score was 0.888.

For ATCGAAATGTCGACGAGGTGAGTATACACCGTTT, which PBM binding z-score is on record?
Its PBM binding z-score is -0.067.

For TCTCGGAGGACACGAAAGGTCAGAGCTCGACATC, which PBM binding z-score is on record?
Its PBM binding z-score is 3.96.
